The values that follow come from ChEMBL document CHEMBL1157539, “Thousands of chemical starting points for antimalarial lead identification” (Nature, 2010).

The structures appear in SMILES notation. Whole data set: some 13,000 compounds, median “IFI” near 4, cut for the highest 2% near 17. Shown is part of a subset that was picked to be rich in the highest values.

The nature of this assay: GSK_TCMDC: Inhibition Frequency Index (IFI). The number of non-kinase HTS assays where a compound showed > 50 % inhibition, expressed as a percentage of the number of such assays in which the compound was tested. The format is functional.
In turn, `Cc1cc(Nc2ccncc2)n2nc(C)c(-c3ccc(Cl)cc3)c2n1` gave an IFI of 1.69%.
Then `CC(C)N1CCN(C(CN2CCN(CCCOc3cccc(F)c3)CC2)c2ccc(F)cc2)CC1` (stereo not drawn), with 6.2%; and `COc1cc2nc(C)nc(Nc3ccc(Cc4ccccc4)cc3)c2cc1OC`, with 6.35%; and `NCCCOc1cnc(-c2ccccc2)c2nc(-c3nonc3N)n(CCc3ccccc3)c12`, with 18.8%.
Then `c1ccc2cc(CNCCCN3CCN(CCCNCc4ccc5ccccc5c4)CC3)ccc2c1`, with 11.7%; and `CNC(=O)C(C)N(c1ccc(Cl)cc1)c1nc(C(C)(C)C)cs1` (stereo not drawn), with 4.76%.
`CCCNCc1ccc(-c2ccc(CN(CC3CCCO3)C(=O)C3CC(=O)c4ccccc43)cc2)nc1` (stereo not drawn) gave an IFI of 1.41%.
Then `N#Cc1cc(C(=O)c2cc(Br)ccc2O)cn(-c2cc(Cl)cc(Cl)c2)c1=O`, with 20.6%; and `COc1ccc(CNc2ncnc3c2[nH]c2ccc(F)cc23)cc1`, with 17.2%.
For `O=C(N[C@@H](Cc1ccccc1)[C@H](O)CNCCC(F)(F)F)c1cccc(OCC2CC2)c1` the value was 6.1%; for `Cc1cc(=NN=Cc2cccc(Cl)c2)c2ccc(F)cc2[nH]1`, 1.49%.
Then `NC(=O)c1ccc(C(=O)Nc2cccc(-c3ccc(-c4nc5cc(C(F)(F)F)ccc5[nH]4)cc3)c2)cc1`, with 2.59%; and `c1ccc2c(c1)cc(CNCCCN1CCN(CCCNCc3cc4ccccc4c4ccccc34)CC1)c1ccccc12`, with 19.4%; and `Cc1ccc(Nc2cc(C)nn2-c2nc(C)cc(O)n2)cc1`, with 12.3%.
`C/C=C/COc1ccc2ccccc2c1CNCCCCCCCCNCc1c(OC/C=C/C)ccc2ccccc12`: the IFI is 16.6%.
Then `COc1ccc2cc(-c3nc(-c4c(Cl)cccc4Cl)[nH]c3-c3ccnc(NCCC4CCCN4C)c3)ccc2c1` (stereo not drawn), with 11.3%; and `Oc1c(CN2CCC(Cc3ccccc3)CC2)cc(Cl)c2cccnc12`, with 18.8%.
`Clc1ccc(/N=C(/NCCCCCCCN/C(=N\c2ccc(Cl)cc2)Nc2ccc(Cl)cc2)Nc2ccc(Cl)cc2)cc1`: the IFI was 17.1%.
Then `c1ccc(CNCc2cccc(-c3ccc(-c4nc5ccccc5[nH]4)s3)c2)cc1`, with 3.92%; and `CC(C)C[C@H](NC(=O)c1cc2ccccc2s1)C(=O)N[C@H]1CCN(Cc2ccc(OC3CCN(C)C3)c(Cl)c2)C1` (stereo partly drawn), with 6.67%.
For `CCC(C)c1ccc(NC(=O)C(C)c2ccc([N+](=O)[O-])cc2)cc1` (stereo not drawn) the value was 23.7%.
Then `NC1CCCN(Cc2cccc(-c3ccc(-c4nc5cc(C(F)(F)F)ccc5[nH]4)cc3)c2)C1` (stereo not drawn), with 5.63%; and `COc1cc2c(cc1CCNCCCCNCCc1cc3c(cc1OC)CCCC3)CCCC2`, with 15.8%.
For the molecule `Cc1ccccc1Nc1nc(Nc2ccccc2)c2ccccc2n1`, the IFI came to 3.65%.
Then `Cc1ccc(NC(=O)c2cnc(N3CCN(c4ccncc4)CC3)c(Cl)c2)cc1`, with 11.9%.
`COc1cc(C(=O)Nc2ccc(-c3nc4ccccc4[nH]3)cc2)cc(OC)c1OC` showed an IFI of 1.4%.
Then `CCNC(=O)Nc1cccc(-c2cccc(-c3nc4cccc(C)c4[nH]3)c2)c1`, with 5.05%; and `O=c1[nH]ccc2nc(N[C@@H]3CCNC3)nc(Nc3ccc4c(c3)S(=O)(=O)CC4)c12`, with 0%; and `O=C(NCCCCN1CCC(c2ccc3c(c2OCCN2CCCC2=O)CCCC3)CC1)c1ccc(-c2ccc(C(F)(F)F)cc2)cc1`, with 9.65%.
Molecule `COc1ccc(-c2cncc3ccc(C(=O)NCc4ccncc4)nc23)cc1` returned an IFI of 6.45%.
Then `CCN1CCC(N(Cc2ccc(-c3ccc(C(F)(F)F)cc3)cc2)C(=O)Cn2c(SCc3ccc(F)cc3)nc(=O)c3c2CCC3)CC1`, with 12.5%.
Then `COc1ccccc1CNc1ccnc(NCCc2cccc(C(F)(F)F)c2)n1`, with 16%; and `COc1ccc(C(=O)CCC(=O)N(Cc2ccc(-c3ccc(CNCCc4ccccc4)cn3)cc2)C(C)CN(C)C)cc1F` (stereo not drawn), with 6.9%; and `FC(F)(F)c1cccc(CCNc2nccc(NCc3ccccc3Cl)n2)c1`, with 8%.
For `COc1ccc(-n2cc(C(=O)c3cc(Br)ccc3O)cc(C#N)c2=O)cc1Cl` the value was 14.8%; for `COc1ccccc1C1CCN(C2CCC(NC(=O)c3cc4cc(C(C)C)ccc4[nH]3)CC2)CC1` (stereo not drawn), 18%; for `COc1ccc2c(c1CCNCCCCNCCc1c(OC)ccc3c1CCCC3)CCCC2`, 18.3%.
`CO/C(=C\C=C\c1cc2cc(Cl)c(Cl)cc2[nH]1)C(=O)NCCCCN1CCN(c2ccccc2OC)CC1` displayed an IFI of 19.1%.
For `COc1ccc(CCNCCCCCNCCCc2ccc(Cl)cc2)cc1OC`, the IFI was found to be 2.8%.
As to `CCCCN1CCN(c2cc(NS(=O)(=O)c3ccc(C(=O)Nc4ccc(C(F)(F)F)cc4)cc3)ccc2OC)CC1`, the IFI came out at 3.97%.
`CCOC(=O)c1c(-c2ccccc2)nc2c(sc3ccccc32)c1O`: the IFI amounted to 1.48%.
For `Cc1cccc2nc(-c3cccc(-c4cccc(CN5CCCC5CN)c4)c3)[nH]c12` (stereo not drawn) the value was 4.95%.
For `CCn1c(-c2nonc2N)nc2c(-c3ccccc3)ncc(OCCCNCCCN3CCOCC3)c21` the value was 3.08%; for `O=C(Nc1ccc(Cl)c(C(F)(F)F)c1)N[C@H]1CCN(CCCCCNC(=O)C2CC2c2ccc(Cl)c(Cl)c2)C1` (stereo partly drawn), 12.2%; for `COc1ccc(-c2cnc3ccc(NCCCO)nn23)cc1OC`, 6.77%.
Then `CN1CCN(c2ccc(Nc3nccc(-c4c(-c5cccc(NC(=O)c6c(F)cccc6F)c5)nn5ccccc45)n3)cc2)CC1`, with 9.35%; and `CCOc1cc2ncnc(Nc3ccc(OCc4c(Cl)cccc4Cl)c(OC)c3)c2cc1OCC`, with 0%.
The molecule `COc1cc2nc(NCCn3cccn3)nc(NCCc3ccccc3)c2cc1OC` registered an IFI of 4.23%.
Then `COc1ccc(CNCc2ccc(-c3ccc(-c4nc5cc(F)ccc5[nH]4)cc3)cc2)cc1`, with 13.1%; and `CN(C)/C(=N/C(=N)Nc1ccc(Cl)cc1)NCCCCCCN/C(=N\C(=N)Nc1ccc(Cl)cc1)N(C)C`, with 8.89%.
For `COc1ccc2c(c1CNCCCCCCNCc1c(OC)ccc3c1CCCC3)CCCC2` the value was 11.9%; for `C=CCC1OC(=O)c2cc(OC)cc(OC)c21` (stereo not drawn), 33.6%.
Then `COc1ccc(CCNCCCCNCCc2ccc(OC)c3ccccc23)c2ccccc12`, with 13.9%.
`C[C@H](Cc1ccc(C[C@@H](C)NC[C@H](O)c2cccc(Cl)c2)cc1)NC[C@H](O)COc1ccccc1` had an IFI of 7.91%.
Then `CN(C)CCNC(=O)c1ccc(-c2cnc3ccc(NCc4ccc(Cl)c(Cl)c4)nn23)cc1`, with 9.02%.
Then `O=C(/C=C/C=C/c1ccc(Cl)c(Cl)c1)NCCCCCN1CCCC2CCCCC21` (stereo not drawn), with 5.19%; and `CCC(COCc1ccc(Cl)cc1)N(C)CCN(C)C(CC)COCc1ccc(Cl)cc1` (stereo not drawn), with 19.6%; and `CCn1c(-c2nonc2N)nc2c(-c3cccc(NC(=O)Nc4cccc(Cl)c4)c3)ncc(OCCCN)c21`, with 17.6%.
For `COc1c(C2CCN(CCCCNC(=O)c3ccc(-c4ccc(Cl)cc4)c(O)c3)CC2)ccc2c1CCCC2`, the IFI was 9.09%.
Then `COc1ccc2ccccc2c1CNCCCCCCNCc1c(OC)ccc2ccccc12`, with 9.93%.
For `C=CCn1c(Sc2ccc(C#N)c([N+](=O)[O-])c2)nnc1-c1ccc(Cl)cc1` the value was 4.23%.
For `CN(C)c1ccc(CN2CCC(NC(=O)c3ccc(-c4cccc(F)c4)s3)CC2)cc1` the value was 10.5%; for `Cc1cc(Nc2ccc(O)cc2)nc2cc(O)ccc12`, 3.85%.
Molecule `Cc1cccc2nc(-c3cccc(-c4cccc(NC(=O)COc5ccccc5C(N)=O)c4)c3)[nH]c12` registered an IFI of 6.09%.
Regarding `CC(C)c1ccc(CN2CCC(CNC(=O)c3cc(-c4cccc(F)c4)cs3)C2)cc1` (stereo not drawn), the IFI was 14.3%.
For `COc1ccc(COc2cc(NCCCN)nc3ccccc23)cc1` the value was 0%; for `CC(CN(C)C)C(=O)Nc1cccc(-c2ccc(-c3nc4cc(C(F)(F)F)ccc4[nH]3)cc2)c1` (stereo not drawn), 6.31%.
Then `CC1(CCc2ccccc2)N=C(Nc2ccc(Cl)cc2)N=C(N)C1c1ccc(Cl)c(Cl)c1` (stereo not drawn), with 26.6%.
For `O=C(/C=C/c1ccc(Cl)c(Cl)c1)NCC[C@@H]1C[C@H]1CCN1CCC(c2c[nH]c3ccccc23)CC1` the value was 12.3%; for `COc1cc([N+](=O)[O-])ccc1NC(=O)Nc1ccc(OC(F)(F)F)cc1`, 18.4%.
The molecule `O=C(Nc1cccc([N+](=O)[O-])c1)Nc1ccc(Cl)c(C(F)(F)F)c1` came in with an IFI of 10%.
Then `COC(=O)C(=C(C)C)N1C(=O)[C@@H](NC(=O)OCc2ccccc2)[C@H]1SS[C@@H]1[C@H](NC(=O)OCc2ccccc2)C(=O)N1C(C(=O)OC)=C(C)C`, with 4.41%; and `CCN(CCCN1CCCCC1)c1cc(C)nc(Nc2ccc(Cl)cc2C)n1`, with 5%; and `Nc1ncc(-c2ccc(NC(=O)Nc3cc(C(F)(F)F)ccc3F)cc2)c(N)n1`, with 0%.
Then `CC(C)c1ccc(OCCCON2C(=N)N=C(N)NC2(C)C)cc1`, with 6.34%; and `CC(C)Oc1ccc(CCCON2C(=N)N=C(N)NC2(C)C)cc1`, with 5.63%; and `CC(CN1CCN(C)CC1)C(=O)Nc1ccc(-c2cccc(-c3nc4cc(F)ccc4[nH]3)c2)cc1` (stereo not drawn), with 2.78%.
On to `Cc1ccc2c(c1)c(C1CCN(C(=O)c3ccc([N+](=O)[O-])o3)CC1)cn2C`, for which the IFI was found to be 4.35%.
Then `Cc1cccc2nc(-c3ccc(-c4ccc(CN5CC(C)OC(C)C5)cc4)cc3)[nH]c12` (stereo not drawn), with 6.94%; and `N=C(NCCCc1ccccc1)c1cccc(C(=N)NCCCc2ccccc2)n1`, with 1.47%; and `c1cc(-c2ccc(CNC3CCOCC3)cc2)cc(-c2nc3ccccc3[nH]2)c1`, with 0.97%.
For `Oc1ccc(CCNc2nc(NCCOc3ccccc3-c3ccccc3)nc(N3CCNCC3)n2)cc1` the value was 20%.
Then `CC(C)(C)c1ccc2[nH]c(-c3ccc(/C=C/C(=O)NCc4cccc(C(F)(F)F)c4)cc3)nc2c1`, with 2.9%; and `O=[N+]([O-])c1ccc2nccnc2c1`, with 1.44%.
The molecule `CCn1c(-c2nonc2N)nc2c(-c3cccc(NC(=O)Nc4cccc(OC)c4)c3)ncc(OCCCN)c21` gave an IFI of 15.6%.
Molecule `O=C(Nc1ccc(Cl)cc1)NC1CCN(CCCCCNC(=O)C2CC2c2ccc(Cl)c(Cl)c2)CC1` (stereo not drawn) returned an IFI of 10.2%.
Then `O=[N+]([O-])c1ccc(C=NNc2nc3ccccc3[nH]2)cc1`, with 0%.
On to `O=C1CCCN1CCCNCc1cccc(-c2cccc(-c3nc4cc(F)ccc4[nH]3)c2)c1`, for which the IFI is 4.85%.
For `Cc1cc(=O)[nH]c(-n2nc(C)cc2NC(=O)C2(c3ccc(Cl)cc3)CCCC2)n1`, the IFI is 19.2%.
In turn, `O=C(Nc1cccc(CN2CCCN(CCc3ccccc3)CC2)c1)c1ccc(Cl)c(Cl)c1` displayed an IFI of 3.36%.
For `CCn1c(-c2nonc2N)nc2c(-c3cccc(NC(=O)Nc4cccc(C#N)c4)c3)ncc(OCCCN)c21` the value was 16.7%.
For `COc1cc(NCC(O)CNc2cc(OC)c3ccccc3n2)nc2ccccc12` the value was 8.51%.
Then `NCC1CCCN1Cc1cccc(-c2ccc(-c3nc4ccccc4[nH]3)s2)c1` (stereo not drawn), with 0.97%; and `O=C(Nc1ccc(SC(F)(F)F)cc1)Nc1ccnc2ccccc12`, with 9.29%; and `Cc1noc(C)c1-c1ccc2c(Nc3ccc([N+](=O)[O-])cc3)c(C(N)=O)cnc2c1`, with 1.63%.
In the case of `Oc1ccc(CCNc2nc(NCCCOc3ccccc3-c3ccc(C(F)(F)F)cc3)nc(N3CCNCC3)n2)cc1`, the IFI was determined as 17.2%.
For `CCCNS(=O)(=O)c1ccc(NC(=O)C(C)Oc2ccc([N+](=O)[O-])cc2)cc1` (stereo not drawn) the value was 17.5%; for `CCN(CC)CCN(Cc1ccc(-c2ccc(C(F)(F)F)cc2)cc1)C(=O)Cn1c(CCc2cc(F)c(F)c(F)c2)nc(=O)c2ccccc21`, 6.67%.
Then `CN1CCN(CCCN(Cc2cccc(-c3cccc(CNCc4ccc5c(c4)OCO5)c3)c2)C(=O)CCC2CCCC2)CC1`, with 10.9%.
Turning to `Oc1ccc(CCNc2nc(NCc3ccccc3-c3ccccc3)nc(N3CCCNCC3)n2)cc1`, the IFI came out at 18.2%.
`O=C(/C=C/c1ccc(C(F)(F)F)cc1)NCCCCCN1CCN(C(=O)Nc2ccc(Cl)c(Cl)c2)CC1`: the IFI was 13.7%.
Then `COc1ccc(CCNCCCCCCNCCc2ccccc2Cl)cc1OC`, with 2.88%.
For `CC1(CCN2CCC(c3c[nH]c4cnccc34)CC2)CCCc2c(Br)cccc2C1=O` (stereo not drawn) the value was 8.51%.
